The record followed here is ChEMBL document CHEMBL4513216, “Probing the Open Global Health Chemical Diversity Library for Multistage-Active Starting Points for Next-Generation Antimalarials” (ACS Infect Dis, 2020).

Among all 69,000 compounds or so, about 8,600 (12%) showed an effect of 50% or more. The sample as a whole holds a higher share of strong results than the screen did.

The subject of this test is Plasmodium berghei. The test is described as follows: Screen against P. berghei liver stage (PbLuc), transformed with Luciferase, at 10uM. To be noted: tested at 10 uM. Format: functional, HepG2.
With `Cc1nc(C)c(C(=O)N2CCCC2(C)C(=O)NC2CCCC2)o1` (configuration not stated), the INHIBITION is on record as 46.2%. Take `Cc1nc(CN2CCC(N(C)Cc3noc(C(C)C)n3)C2)oc1C` (configuration not stated): the INHIBITION is 11.4%. Turning to `Cc1ccc(Cl)cc1C(=O)N1CCC2(CC1)c1ccccc1[C@@H](N)[C@@H]2O`, the INHIBITION stood at 80.1%.

`COCC(=O)N1CCCCC1c1nc(C)c2c(n1)N(CC1CC1)C(=O)C2` (configuration not stated): the INHIBITION turned out to be 23%. For `CC(c1cccc(S(N)(=O)=O)c1)N(C)CCOc1ccccc1` (configuration not stated), the INHIBITION was found to be 22.3%. `CCOC(C)C(=O)NCc1ccc(N(C)C)cc1` (configuration not stated): the INHIBITION was -25.9%. Take `CCC[C@@H]1CN(Cc2cc3c(cc2OC)OCO3)C[C@H]1C(=O)O`: the INHIBITION is on record as 35.1%. Consider `Cc1noc(C)c1CNC(=O)Nc1ccc(N2CCOC2=O)cc1`, for which the INHIBITION is given as 13.9%. The value for `C=c1ccoc1=C1NN=C(CNCCn2cc(C)cn2)O1` was -25.9%. The value for `O=C(CCc1nc2cc(Br)cnc2[nH]1)NCCCn1ccnc1` was -7.28%.

For the molecule `CCc1cc(=O)n(CC(=O)N2CCCC2)c(-c2ccccc2)n1`, the INHIBITION was 4.35%.

Consider `CSc1ncnc(NCc2cccs2)c1C#N`, for which the INHIBITION was found to be 10.6%. On to `COC(=O)C1CCN(C(=O)c2nnc3ccc(Cl)cc3n2)CC1`, for which the INHIBITION stood at 52.4%.

Consider `COc1cc(C)nc(N2CCN(C(=O)CN(C)C(C)C)CC2)n1`, for which the INHIBITION stood at 59.9%. In the case of `CCN1CCN(C(=O)c2cnc(Cc3c(Cl)cccc3Cl)nc2O)CC1`, the INHIBITION worked out at 8.11%. The value for `c1c(CN2CCCCC2)nc2n1CCNC2` was -46.4%; that for `Fc1cc(CN2CCOC3(CCOCC3)C2)ccc1Cl` was -27.8%; that for `CNC(=O)C(CCSC)NC(=O)c1ccc2ccccc2n1` (configuration not stated) was 19.1%. As for `Cc1cc(C)cc(C(=O)N2CCCN(CC(N)=O)CC2)c1`, the INHIBITION was 0.348%.

Turning to `Cc1ccc(-c2nnc(CNCCn3cc(C)cn3)o2)cc1`, the INHIBITION is reported as 14.4%. For the molecule `Cc1ccc(N2CCN(C(=O)CN3C[C@H]4CC[C@@H]3C4)CC2=O)cc1`, the INHIBITION came out at 32.1%. Consider `N[C@@H]1c2ccccc2C2(CCN(c3ncccc3C(F)(F)F)CC2)[C@H]1O`, for which the INHIBITION is given as 86.6%. With `CCCc1cc(=O)[nH]c(SCc2ccccn2)n1`, the INHIBITION stood at 3.93%.

On to `CCC(Nc1cccc(OC)c1)C(=O)NCc1ccc2[nH]c(=O)[nH]c2c1` (configuration not stated), for which the INHIBITION was determined as -0.27%.

In the case of `COc1ncccc1CNC1CCc2c(ccc(=O)n2C)C1` (configuration not stated), the INHIBITION is on record as 60.2%.

Turning to `Cc1cnn(CC(C)NCc2ccc(OCc3ccncc3)cc2)c1` (configuration not stated), the INHIBITION was 54.6%. For the molecule `Cc1nn(C)cc1C1SCC(=O)Nc2c1c(O)nn2C(C)C` (configuration not stated), the INHIBITION was 30.5%. On to `NC(=O)NC(=O)CCSCc1coc(-c2ccc(F)cc2)n1`, for which the INHIBITION came out at 67.8%. Take `O=C(c1cccnc1)N(CCO)Cc1cc(Br)ccc1F`: the INHIBITION is -5.1%. The value for `CCN(CC)C(=O)CCn1ncc2c(Cl)cccc21` was -4.74%. In the case of `COc1ccc(-c2ccccc2CN)c(OC)c1`, the INHIBITION came out at -58%. In the case of `O=C(CC1CCCC1)NCCS(=O)(=O)N1CCN(c2ncccn2)CC1`, the INHIBITION is recorded as -73.6%.
